Results taken from the supplement of paper PMC3545927.
The list shows a part of the results. No count for the full screen is at hand.

Target: furin, P09958
Test: furin cleavage Z-score vs untreated control; higher = more cleavage, active = 3.5 or more, inactive = 1 or less, 8 variable residues between constant flanks
Summary of the method: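 The cleavage Z-score was derived for purified furin acting on 8-mer peptides held on magnetic beads and fused to a cDNA oligonucleotide. Digests lasted 7.5, 15 or 30 min at 1:10 enzyme:substrate in 50 mM HEPES pH 7.5 with CaCl2 and NaCl. Sequencing counts of released DNA, log-transformed against furin-free reactions, were lowess-adjusted and scaled by median absolute deviation.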

furin, P09958, sequence (P09958 whole entry): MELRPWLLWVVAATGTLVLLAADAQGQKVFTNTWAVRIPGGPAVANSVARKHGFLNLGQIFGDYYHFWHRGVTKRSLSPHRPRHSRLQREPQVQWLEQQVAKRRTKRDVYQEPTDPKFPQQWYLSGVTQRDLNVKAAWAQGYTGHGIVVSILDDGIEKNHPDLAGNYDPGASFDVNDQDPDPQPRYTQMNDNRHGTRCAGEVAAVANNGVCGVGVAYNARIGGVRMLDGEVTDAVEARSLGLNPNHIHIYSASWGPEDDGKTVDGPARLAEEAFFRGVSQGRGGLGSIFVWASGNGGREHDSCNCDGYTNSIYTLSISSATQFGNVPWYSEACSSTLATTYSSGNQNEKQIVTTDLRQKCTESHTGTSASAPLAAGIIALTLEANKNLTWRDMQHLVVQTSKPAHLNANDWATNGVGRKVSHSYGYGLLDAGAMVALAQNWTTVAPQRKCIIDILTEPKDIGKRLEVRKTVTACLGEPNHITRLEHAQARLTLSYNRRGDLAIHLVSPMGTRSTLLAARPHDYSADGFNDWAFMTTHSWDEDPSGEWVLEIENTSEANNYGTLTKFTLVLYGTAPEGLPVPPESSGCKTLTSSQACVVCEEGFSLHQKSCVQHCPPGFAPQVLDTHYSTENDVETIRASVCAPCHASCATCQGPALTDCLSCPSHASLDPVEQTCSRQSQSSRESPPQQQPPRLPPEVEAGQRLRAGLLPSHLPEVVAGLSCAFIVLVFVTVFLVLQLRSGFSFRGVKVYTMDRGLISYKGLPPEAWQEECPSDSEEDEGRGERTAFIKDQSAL

Sequence | furin cleavage Z-score (7.5 min) | furin cleavage Z-score (15 min) | furin cleavage Z-score (30 min)
CARLRRVKTAAGNASASA [FS-1746] | -0.934 (inactive) | -0.994 (inactive) | -0.54 (inactive)
CARLRRSLPPAGNASASA [FS-2280] | 7.15 (active) | 6.52 (active) | 7.39 (active)
CARLRRSKRCAGNASASA [FS-1607] | 2.93 | 1.58 | 3.77 (active)
CARLRRSLSPAGNASASA [FS-2352] | 10.8 (active) | 9.04 (active) | 8.19 (active)
CARLRRSGRCAGNASASA [FS-3161] | 3.21 | -0.166 (inactive) | 3.48
CARLRRQKKGAGNASASA [FS-916] | -0.934 (inactive) | -1.47 (inactive) | -0.511 (inactive)
CARLRRSNYFAGNASASA [FS-2717] | 0.785 (inactive) | 3.14 | 4.28 (active)
CAMWNFISGIAGNASASA [HC1043] | -0.76 (inactive) | -0.163 (inactive) | 1.37
CADTDVFVLNAGNASASA [HC427] | -0.554 (inactive) | -0.537 (inactive) | -1.25 (inactive)
CAKRVYYLTRAGNASASA [HC1560] | 2.27 | 0.852 (inactive) | -0.874 (inactive)
CARRRRSSVFAGNASASA [FS-2599] | 6.51 (active) | 7.07 (active) | 8.27 (active)
CARRRRSSKRAGNASASA [FS-2518] | 4.4 (active) | 5.93 (active) | 5.04 (active)
CARRRRSILFAGNASASA [FS-2234] | 5.15 (active) | 6.77 (active) | 8.96 (active)
CARRRRSISRAGNASASA [FS-2795] | 6.77 (active) | 7.84 (active) | 8.25 (active)
CAIVSTAAQTAGNASASA [HC691] | -1.17 (inactive) | -1.15 (inactive) | -1.22 (inactive)
CAVVCTSMSYAGNASASA [HC96] | 1.17 | -0.0848 (inactive) | 0.455 (inactive)
CATTPESGSWAGNASASA [HC53] | -0.759 (inactive) | -0.574 (inactive) | -0.54 (inactive)
CASTPCSAHLAGNASASA [HC2477] | 0.591 (inactive) | 0.749 (inactive) | -1.42 (inactive)
CAEVVQSTWVAGNASASA [HC139] | -1.19 (inactive) | -0.568 (inactive) | -0.254 (inactive)
CAVDVQYLYGAGNASASA [HC509] | -0.528 (inactive) | 0.269 (inactive) | 0.219 (inactive)
CAHPTLVFDIAGNASASA [HC601] | -0.391 (inactive) | -1.13 (inactive) | -0.764 (inactive)
CARRRRSIQNAGNASASA [FS-3066] | 7.74 (active) | 10.2 (active) | 7.21 (active)

Sequence | furin cleavage Z-score (7.5 min) | furin cleavage Z-score (15 min) | furin cleavage Z-score (30 min)
CALVAEEDERAGNASASA [HC1290] | -0.68 (inactive) | -1.05 (inactive) | -0.546 (inactive)
CASGMFDSSVAGNASASA [HC915] | -1.55 (inactive) | -0.578 (inactive) | -0.341 (inactive)
CAGEMEECSQAGNASASA [HC1796] | -0.269 (inactive) | 1.03 | 0.391 (inactive)
CAESGRGKRYAGNASASA [FS-25] | 2.19 | 4.19 (active) | 6.23 (active)
CAGEMRKKRYAGNASASA [FS-780] | 8.98 (active) | 11.5 (active) | 11.2 (active)
CAESIRMKRYAGNASASA [FS-765] | 10.4 (active) | 10.9 (active) | 9.17 (active)
CAEVPCHRTSAGNASASA [HC2398] | 0.843 (inactive) | -0.111 (inactive) | 1.35
CAQRDRQKRRAGNASASA [FS-558] | 8.63 (active) | 9.96 (active) | 8.51 (active)
CAWRRRQKRRAGNASASA [FS-898] | 11.1 (active) | 12.6 (active) | 10.1 (active)
CARYDRQKRRAGNASASA [FS-866] | 5.33 (active) | 8.92 (active) | 8.14 (active)
CAVLIDILAGAGNASASA [HC1084] | -1.68 (inactive) | -0.0246 (inactive) | -1.35 (inactive)
CALDLPPIIQAGNASASA [HC1599] | 0.239 (inactive) | -0.216 (inactive) | -0.33 (inactive)
CATTVCSGSWAGNASASA [HC1870] | -0.934 (inactive) | -0.656 (inactive) | -0.569 (inactive)
CATTICSGSWAGNASASA [HC1864] | -0.759 (inactive) | -0.615 (inactive) | -0.31 (inactive)
CATTPCQGSWAGNASASA [HC79] | -0.663 (inactive) | 0.917 (inactive) | -0.281 (inactive)
CAMECCSQHLAGNASASA [HC1720] | 0.573 (inactive) | 0.0768 (inactive) | 0.728 (inactive)
CARSRRLAEQAGNASASA [FS-1933] | 0.188 (inactive) | 2.91 | 3.14
CARRPRLSDRAGNASASA [FS-3059] | -0.769 (inactive) | -0.45 (inactive) | -0.545 (inactive)
CARRPRGTMQAGNASASA [FS-1920] | 4.44 (active) | 4.25 (active) | 6.42 (active)
CARRPRHAEQAGNASASA [FS-2781] | 4.69 (active) | 5.7 (active) | 4 (active)
CARRPRDDDSAGNASASA [FS-3057] | -0.221 (inactive) | -0.299 (inactive) | -1.38 (inactive)
CAEEMEECSQAGNASASA [HC1792] | 0.0451 (inactive) | -0.543 (inactive) | -0.411 (inactive)
